Laboratory results from PubChem BioAssay (NCI).
This is part of a sample that, as a whole, favours compounds with a hit. Of some 83,000 tested, about 20% had one in any assay.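 96-well plates, one dose, 48 hours. Percent growth reported; active if below 10.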 Active and inactive are the calls of the source.

Columns and labels:
Experiment in all cases: NCI-60 one-dose screen, 48 h (100 = growth as untreated, 0 = no growth, -100 = all killed)
Settings in all cases: 10 µM
[1] = test system: HCT-15 colon
[2] = test system: HT29 colon
[3] = test system: SNB-75 CNS
[4] = test system: SNB-19 CNS
[5] = test system: U251 CNS
[6] = test system: PC-3 prostate
[7] = test system: SK-MEL-5 melanoma
[8] = test system: UACC-62 melanoma
[9] = test system: LOX IMVI melanoma
[10] = test system: SK-MEL-28 melanoma
[11] = test system: SK-MEL-2 melanoma
[12] = test system: EKVX NSCLC
[13] = test system: SN12C renal
[14] = test system: UO-31 renal
[15] = test system: ACHN renal
[16] = test system: A498 renal
[17] = test system: CCRF-CEM leukemia
[18] = test system: MOLT-4 leukemia
[19] = test system: TK-10 renal
[20] = test system: CAKI-1 renal

Measured: growth

CS(=O)(=O)c1nccc(-c2c(-c3cccc(OCc4ccccc4)c3)nc3sccn23)n1
active: [7] 0.137% | [14] 3.7%
inactive: [1] 49.4% | [2] 77.9% | [3] 97.5% | [4] 88.6% | [5] 89.1% | [6] 66.2% | [8] 62.4% | [9] 28.6% | [10] 77.1% | [11] 103% | [12] 92.5% | [13] 76.2% | [15] 95.9% | [16] 72.5% | [17] 52.5% | [18] 26.5%

O=C(Nc1ccc2c(O)cc(S(=O)(=O)O)cc2c1)c1ccc([N+](=O)[O-])cc1
inactive: [1] 99.3% | [2] 95.3% | [3] 99.6% | [4] 95.8% | [5] 84% | [6] 83.1% | [7] 94.8% | [8] 101% | [9] 95.1% | [10] 102% | [11] 102% | [12] 93.7% | [13] 98.8% | [19] 102% | [15] 107% | [16] 97.9% | [17] 88.5% | [18] 63.7%

COc1cc(-c2csc(NC(=O)Nc3cc(C(F)(F)F)cc(C(F)(F)F)c3)n2)cc(OC)c1OC
active: [2] 7.94% | [5] 9.2% | [6] 4.29% | [7] -4.49% | [9] 6.63% | [11] 7.21% | [12] 4.59% | [13] 7.93% | [19] 9.24% | [15] 4.33%
inactive: [1] 11.8% | [3] 34.1% | [4] 25.3% | [8] 18.7% | [10] 17.6% | [16] 10.1% | [18] 17.4%

CCOc1ccccc1/C=N\N=C(\N)N/N=C/c1ccccc1OCC
inactive: [1] 24.7% | [2] 10.7% | [4] 43% | [5] 38.3% | [6] 31.9% | [7] 17.8% | [8] 30.9% | [9] 30.9% | [10] 42.9% | [11] 14.9% | [12] 64.8% | [13] 45.2% | [19] 67.8% | [15] 44.8% | [17] 16.9% | [18] 26.5%
active: [3] -3.85%

COc1cc(/C=C2\CCCC3=C2NC(N)=NC3c2cc(OC)c(OC)c(OC)c2)cc(OC)c1OC (configuration not stated)
inactive: [3] 45.7% | [4] 61.6% | [6] 25.9% | [10] 24.9% | [12] 56% | [14] 34.3%
active: [1] -4.55% | [2] -35.4% | [5] -85.2% | [7] -96.5% | [8] -41.1% | [9] -46.7% | [11] -0.813% | [13] -5.19% | [15] -37.9% | [20] -4.06% | [16] 0.45% | [17] 2.89% | [18] -3.56%

COc1ccc(-c2n[nH]nc2-c2cc(OC)c(OC)c(OC)c2)cc1
active: [2] 4.38% | [5] 1.61% | [7] -53.9% | [9] 9.46% | [16] -12.9% | [17] 9.31% | [18] 6.91%
inactive: [1] 25.8% | [3] 50.1% | [4] 58.3% | [6] 23.4% | [8] 38.4% | [10] 64.4% | [11] 21.2% | [12] 54.4% | [13] 25% | [14] 44.3% | [15] 41.2% | [20] 27.6%

CC(C)=CCC/C(C)=C/CC/C(C)=C/CC/C=C(\C)CC/C=C(\C)CCC(=O)Nc1ccn(C2OC(CO)C(O)C2(F)F)c(=O)n1 (configuration not stated)
active: [3] 4.15% | [7] -63.4% | [9] 5.76% | [11] -4.27% | [14] 3.33% | [15] 6.71% | [16] -44.9% | [17] -6.58% | [18] -14.2%
inactive: [1] 50.9% | [2] 36.2% | [4] 23.4% | [5] 20.5% | [6] 37.2% | [8] 22% | [10] 60% | [12] 34.6% | [13] 15.3%

CCCCN1C(=O)CC(SC2CC(=O)N(CCCC)C2=O)C1=O (configuration not stated)
inactive: [1] 120% | [2] 76.1% | [3] 87.4% | [4] 99.5% | [5] 107% | [6] 99.4% | [7] 104% | [8] 96.6% | [9] 95% | [10] 121% | [11] 99.7% | [12] 98.5% | [13] 102% | [19] 103% | [15] 99% | [20] 88.6% | [16] 99.6% | [17] 97.1% | [18] 103%

CS(=O)(=O)c1nccc(-c2c(-c3cccc(OCCc4ccccc4)c3)nc3sccn23)n1
inactive: [1] 108% | [2] 99.7% | [3] 98.4% | [4] 92.6% | [5] 99.4% | [6] 86.9% | [7] 78.3% | [8] 85.9% | [9] 94.2% | [10] 112% | [11] 107% | [12] 98.6% | [13] 95.5% | [14] 71.5% | [15] 101% | [20] 85.7% | [16] 91.7% | [17] 91.3% | [18] 84.5%

COc1ccc(/C=C2\CCCC3=C2NC(N)=NC3c2ccc(OC)c(OC)c2)cc1OC (configuration not stated)
inactive: [1] 35.9% | [2] 24.2% | [3] 63.9% | [4] 88.7% | [5] 37.8% | [6] 61.5% | [7] 39.7% | [8] 52.8% | [9] 12.9% | [10] 65.3% | [11] 56.8% | [12] 82.7% | [13] 57.4% | [14] 63% | [15] 27.3% | [20] 55.9% | [16] 91.3% | [17] 15.3% | [18] 53.1%

O=C(N/N=C/c1ccc(Cl)cc1)c1ccccc1Nc1cccc(C(F)(F)F)c1
active: [16] -13.2%
inactive: [1] 79.1% | [2] 75.8% | [3] 78.7% | [4] 88.4% | [5] 72% | [6] 71.6% | [7] 34% | [8] 76.4% | [9] 83.7% | [10] 79.8% | [11] 70.6% | [12] 66.6% | [13] 91.3% | [14] 40.8% | [15] 102% | [20] 86% | [17] 69.7% | [18] 74.2%

Fc1ccc(C(c2ccc(F)cc2)C(Cl)Cl)cc1
inactive: [1] 104% | [2] 97.7% | [3] 96.1% | [4] 101% | [5] 103% | [6] 92.2% | [7] 101% | [8] 106% | [9] 96.3% | [10] 101% | [11] 97.1% | [12] 101% | [13] 108% | [19] 110% | [15] 102% | [20] 96.8% | [17] 93.7% | [18] 94.2%

Cc1ccc(NC(=S)NNC(=S)Nc2ccc(C)cc2)cc1
inactive: [1] 44.1% | [2] 82.6% | [3] 40.2% | [4] 65.4% | [5] 56.8% | [6] 77.2% | [7] 55.6% | [8] 48.2% | [9] 75.3% | [10] 70.8% | [11] 66.1% | [12] 92.7% | [13] 68.1% | [19] 86.7% | [15] 77.1% | [20] 67.8% | [16] 73.4% | [17] 43.9% | [18] 45.3%

CN(C)CCOc1ccc(-c2nc3sccn3c2-c2ccnc(S(C)(=O)=O)n2)cc1
inactive: [1] 101% | [2] 103% | [3] 88.5% | [4] 99.1% | [5] 95.1% | [6] 87.2% | [7] 101% | [8] 105% | [9] 97.5% | [10] 110% | [11] 111% | [12] 102% | [13] 101% | [14] 97.1% | [15] 106% | [20] 98.8% | [16] 96.3% | [17] 91% | [18] 109%

O=C1/C(=C/c2ccc([N+](=O)[O-])s2)Oc2cc(Cl)ccc21
inactive: [3] 58.8% | [7] 17.6% | [20] 52.8% | [16] 102%
active: [1] 0.579% | [2] -4.42% | [4] 2.32% | [5] -58% | [6] -73% | [8] -37.7% | [9] -78.4% | [10] -29.2% | [11] -49.9% | [13] -2.52% | [14] -92% | [19] -26.8% | [15] -70.5% | [17] -9.78% | [18] 2.92%
